High-throughput results from PubChem.
Only some compounds are listed: those with a hit (about 4.2% of all), similar ones and a draw of the others.
Hsp90 Hop PPI – qHTS Assay for Disrupters of an Hsp90 Co-Chaperone Interaction; Potency, µM (highest dose often 57 µM), without a hit: at the top dose activity change, negative = inhibition; hit rate 0.44% among 71,000; Hsp90 C-terminal peptide / TPR2A (Hop) interaction, human; AID 595, 2007; AlphaScreen TPR2A-His6 binding biotin-Hsp90 C-terminal peptide; active = well fitted curve in either direction with a large enough effect; inconclusive = small, poorly fitted or top-dose-only effect, or another doubt; also: potency is read from the fitted curve at half-maximal effect; % is scaled to controls: 0 for no effect and ±100 for the full control effect
ALOX15 inhib – qHTS Assay for Inhibitors of 15-hLO (15-human lipoxygenase) | Polyunsaturated fatty acid lipoxygenase ALOX15 (Homo sapiens), P16050 | AID 887, 2007 | purified 15hLO-1, xylenol orange hydroperoxide absorbance | hit rate 1.4% among 74,000 | Potency, µM (highest dose often 57.1 µM), for the others: top-dose activity change, negative = inhibition, actives largely listed as inhibitors; also: potency is read from the fitted curve at half-maximal effect; % is scaled to controls: 0 for no effect and ±100 for the full control effect; nearly all actives have a fitted effect of over 55% in size
Target sequence (P16050 whole entry, looked up): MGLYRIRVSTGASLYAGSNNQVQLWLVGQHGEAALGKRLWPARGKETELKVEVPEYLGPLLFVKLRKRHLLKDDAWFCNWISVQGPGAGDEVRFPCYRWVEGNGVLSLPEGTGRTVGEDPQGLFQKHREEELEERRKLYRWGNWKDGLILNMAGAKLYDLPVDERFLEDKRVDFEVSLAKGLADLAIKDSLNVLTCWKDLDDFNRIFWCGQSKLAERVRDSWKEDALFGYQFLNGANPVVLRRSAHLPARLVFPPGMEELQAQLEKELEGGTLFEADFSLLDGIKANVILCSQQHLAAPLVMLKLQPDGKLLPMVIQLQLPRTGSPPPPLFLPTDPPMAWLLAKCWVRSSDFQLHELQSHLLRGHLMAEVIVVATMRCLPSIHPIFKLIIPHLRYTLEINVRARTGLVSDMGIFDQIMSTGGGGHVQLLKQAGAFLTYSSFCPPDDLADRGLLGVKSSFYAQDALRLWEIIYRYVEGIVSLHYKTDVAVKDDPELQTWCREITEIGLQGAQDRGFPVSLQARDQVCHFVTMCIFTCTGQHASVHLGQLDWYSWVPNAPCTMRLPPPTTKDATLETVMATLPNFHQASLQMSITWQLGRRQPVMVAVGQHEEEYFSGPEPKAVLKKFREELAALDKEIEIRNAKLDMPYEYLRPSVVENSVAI
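Inhibition is scored from a chromogenic endpoint. After 15 min enzyme-compound contact, arachidonic acid (50 uM final) reacts 6 min with 40 nM 15hLO-1 at room temperature, then Fe-XO reagent is added for 30 min and absorbance ratio recorded.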
TsaE inh – qHTS Assay for Inhibitors of YjeE; tRNA threonylcarbamoyladenosine biosynthesis protein TsaE (Escherichia coli (strain …; hit rate 0.05% among 71,000; AID 605, 2007; Potency, µM; purified YjeE enzyme, qHTS inhibition assay
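Purified YjeE (10 uM) with BODIPY Texas Red-labeled ADP probe (2 uM); compounds pin-transferred, 15 min at room temperature. Binding inhibition read as decreased fluorescence polarization; ADP titration as control.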
DNA Pol III inh – qHTS Assay for Inhibitors of DNA Polymerase III Holoenzyme System; reconstituted DNA polymerase III holoenzyme replication, biochemical; Potency, µM (series often up to 57.1 µM), inactives show at the highest dose activity change, negative = inhibition; hit rate 0.25% among 71,000; AID 603, 2007; also: potency is read from the fitted curve at half-maximal effect; % is scaled to controls: 0 for no effect and ±100 for the full control effect
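Reconstituted *E. coli* holoenzyme (0.35 nM Pol III, 1 nM beta, 154 nM SSB, 2 nM primase) was preincubated with compound for 15 min at RT. Synthesis on 1.4 nM ssM13Gori ran 35 min, then was stopped with PicoGreen/EDTA and read as dsDNA fluorescence.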
Tau fil binding – qHTS Assay for Tau Filament Binding; hit rate 2% among 71,000; recombinant tau filaments, thioflavin S fluorescence, 15 h; filaments grown with octadecylsulfate alongside compound; Potency, µM (series often up to 57.1 µM), inactives show at the highest dose activity change, negative = inhibition;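 also: potency is read from the fitted curve at half-maximal effect; % is scaled to controls: 0 for no effect and ±100 for the full control effect; actives lower thioflavin S fluorescence by blocking filaments or displacing dye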
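Read-out: ThS fluorescence, 450 nm excitation/510 nm emission; lower signal marks blocked filament formation or displaced dye. Tau at 1 uM with 30 uM ODS, 10 uM ThS, 5 mM DTT, 100 mM NaCl, 10 mM HEPES pH 7.4; 15 h, 37 C.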
ERK AVP block – qHTS Assay for Inhibitors of the ERK Signaling Pathway using a Homogeneous Screening Assay; Potency, µM (titrated, usually from 57.5 µM), inactives show top-dose activity, negative = inhibition, most hits filed as inhibitors; AID 995, 2007; HEK293-V1b, vasopressin-stimulated pERK AlphaScreen; hit rate 0.99% among 72,000; also: potency is read from the fitted curve at half-maximal effect; % is scaled to controls: 0 for no effect and ±100 for the full control effect; nearly all actives have a fitted effect of over 55% in size
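Overnight-seeded V1b-HEK293 cells in 1% FBS got compound, then vasopressin (25 nM final, 5 min, 37C), then lysis buffer. AlphaScreen detection of phospho-ERK; activity normalized to basal and full-stimulation controls.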
Active calls of the source: *; i = inactive; ? = inconclusive; · = no result given; ! = not active in a repeat; [ ] = remark or other dose. Unless noted, calls follow the shape of the dose curve; as a rule, active = well fitted curve in the direction sought with a large enough effect; inconclusive = small, poorly fitted or top-dose-only effect, or another doubt; inactive = no such curve, though single readings can be large; an effect the other way counts as inactive or inconclusive.

SMILES	Hsp90 Hop PPI	ALOX15 inhib	TsaE inh	DNA Pol III inh	Tau fil binding	ERK AVP block
NC(=O)CNCCC(c1ccccc1)c1ccccc1	-1.4%	20µM*!	i	-6.5%	-5.8%	7.6%
CC(=O)N1CCN(c2ccc(NCc3ccccc3)cc2)CC1	-19.3%	7.94µM*	i	-2.8%	15.8µM*	?
CCOc1ccc(-c2cc(CCCC(=O)NCc3cccnc3)no2)cc1	1.3%	7.7%	i	0.1%	17.9%	12.6µM*
Cc1ccc(/C=N/c2sc3c(c2C#N)CCCCC3)o1	-3.5%	25.1µM*	i	?	33.8%	?
O=C(CP(=O)(CO)CO)c1ccc(Cl)cc1	-4.0%	1.6%	i	3.5%	-4.7%	-1.3%
CC1CCc2nn(CC(=O)NCCCN3CCCCC3)cc2C1 (stereo not drawn)	-1.9%	3.2%	i	-6.2%	5.7%	2.1%
COc1cccc(-c2cncnc2NCc2ccccc2)c1	?	3.4%	i	-3.7%	-6.0%	20µM*
Cc1nc2ccc(F)cc2cc1C(=O)NCC1CCCO1 (stereo not drawn)	-3.3%	-5.1%	i	-0.2%	12.6µM*	-15.6%
CN1c2ccccc2C(C)(C)C12C=Cc1cc(O)ccc1O2 (stereo not drawn)	?	?	?	-6.9%	25.1µM*	6.7%
CCn1c(SCc2nc(CC(=O)Nc3ccccc3OC)no2)nnc1-c1cccs1	-1.3%	16.1%	i	-0.8%	7.2%	9.6%
CCOC(=O)/C(C#N)=C1/C=Cc2ccccc2N1CC	-16.7%	-12.8%	i	-5.1%	15.8µM*	?
CC(C)c1ccc(C2CC(=O)N3CN(Cc4ccco4)CSC3=C2C#N)cc1 (stereo not drawn)	-7.6%	12.6µM*	i	-5.7%	?	1.4%
COC(=O)[C@H](C)NC(=O)Nc1ccc(Oc2ccccc2)cc1	-1.7%	-1.4%	i	1.5%	11.7%	25.1µM*
CC1=C(SCCC#N)S/C(=C2\SC(C)=C(SCCC#N)S2)S1	-28.4%	12.6µM*	i	-1.9%	?	-2.6%
Cc1cc(NC(=O)Nc2cccs2)no1	4.0%	?	i	1.4%	1.3%	0.7%
COCCOC(=O)C1=C(C)NC(C)=C(C(=O)OC(C)C)[C@@H]1c1cccc([N+](=O)[O-])c1	-12.5%	-4.9%	i	-2.1%	31.6µM*!	-14.8%
CCCCCCCC/C=C\CCCCCCCC(=O)NCCc1ccc(O)c(O)c1	?	3.98µM*	i	-0.2%	-8.8%	?
O=c1c(-c2ccc(Cl)cc2)nc2cnc(N3CCNCC3)nc2n1-c1ccccc1	1.5%	4.8%	i	-3.9%	3.16µM*	?
COc1ccc(Cc2c(O)nc(SC)n(C(C)=O)c2=O)cc1	-3.0%	-1.4%	i	-4.3%	3.3%	8.7%
COc1ccc(NC(=O)COc2ccccc2C#N)c(S(=O)(=O)N2CCCCC2)c1	-2.9%	2.0%	i	3.5%	12.3%	-22.9%
Nc1c(C(=O)Nc2ccccc2)sc2nc(-c3ccco3)ccc12	13.0%	?	i	-6.9%	2µM*	31.6µM*
CS(=O)(=O)Nc1cccc(-c2nc(NCc3cccs3)c3ccccc3n2)c1	-13.4%	?	i	3.3%	-19.4%	?
Cc1cc(O)ccc1Nc1nc(-c2sc(N)nc2C)cs1	-1.4%	6.0%	i	5.3%	-13.1%	-6.2%
Nc1ncnc2c1nc(Br)n2[C@H]1O[C@H]2COP(=O)(O)O[C@H]2[C@@H]1O	-0.7%	?	i	-4.5%	39.8µM*	4.7%
COc1ccc(-c2cc3nc(-c4ccccc4)cc(N4CCC5(CC4)OCCO5)n3n2)cc1	15.8µM*	-4.1%	i	-0.9%	32.5%	-8.0%
SMILES	Hsp90 Hop PPI	ALOX15 inhib	TsaE inh	DNA Pol III inh	Tau fil binding	ERK AVP block
COc1cc(/C=N/NC(=O)c2cc(-c3ccccc3)n[nH]2)ccc1O	·	-11.7%	·	·	·	·
O=C(Nc1cccnc1)c1cc2nc(C3CC3)cc(C(F)(F)F)n2n1	?	7.6%	i	-0.8%	?	-29.0%
Cn1c(=O)[nH]c(=O)c2c1nc(CN1CCN(c3cccc(Cl)c3)CC1)n2Cc1ccccc1Cl	-7.0%	-5.3%	i	1.2%	102.5%	·
Cc1ccc2c(C)nc(Nc3nc(CSc4nnnn4-c4ccccc4)cc(=O)[nH]3)nc2c1	-4.8%	-1.7%	i	12.6µM*	35.0%	-15.4%
Cc1nc(C)c(C(=O)C2=C(O)C(=O)N(CCCn3ccnc3)C2c2ccccc2)s1 (stereo not drawn)	-7.5%	13.0%	i	-1.5%	10.7%	7.0%
O=C(COC(=O)c1cccc(NC(=O)c2ccco2)c1)c1ccc(Br)cc1	-0.8%[11 µM]	-7.2%[11.4 µM]	i	-0.8%[11.4 µM]	92.9%[11.4 µM]	15.8µM*
COc1cccc(-c2nccc(NCc3ccccc3OC)n2)c1	2.4%	25.1µM*	i	4.2%	-14.1%	?
O=C(Nc1ccccc1)OC1C2CCC1C(N1CCCCC1)CC2 (stereo not drawn)	-1.7%	1.4%	i	-2.4%	-4.4%	-22.8%
Cc1c(N=c2c(=O)c3ccccc3c2=O)c(=O)n(-c2ccccc2)n1C	-6.6%	-13.9%	i	-10.2%	15.8µM*	20µM*
Cc1ccc(OC2C(O)COC2/C=C/C#Cc2ccc(C(C)(C)C)cc2)cc1 (stereo not drawn)	·	3.16µM*!	·	·	·	18.5%[11.5 µM]
COc1cccc(-c2cc(NCc3cccs3)ncn2)c1	4.2%	-0.2%	i	-4.1%	-2.0%	25.1µM*
CCOC(=O)N1CCN(C(=O)c2cc(C)no2)CC1	1.0%	1.5%	i	-1.1%	-13.0%	-5.5%
CC#C[C@@]1(O)CC[C@@H]2[C@@H]3CCC4=CC(=O)CCC4=C3[C@@H](c3ccc(N(C)C)cc3)C[C@]21C	?	·	i	-1.9%	31.6µM*	·
Cc1ccc2[nH]c(=O)c(CN(Cc3ccc4c(c3)OCO4)Cc3nnnn3C3CCCC3)cc2c1	-9.8%	?	i	-6.7%	45.6%	-2.5%
Cc1ccc(OCC(=O)Nc2ccc(S(=O)(=O)Nc3onc(C)c3C)cc2)cc1	-3.4%	4.0%	i	-3.9%	-1.8%	0.9%
N#Cc1c(/N=C/c2ccco2)sc2c1CCC2	-7.9%	-7.5%	i	-10.1%	15.8µM*	-9.5%
c1ccc(CSc2nncn2-c2ccccn2)cc1	-1.5%	5.5%	i	36.0%	5.4%	-13.4%
CCOC(=O)Cn1c(C)nc2c(C(=O)OCC)sc(C)c2c1=O	-0.9%	4.9%	i	-9.1%	1.4%	-7.0%
COc1ccc(C2CC(c3cccs3)n3nc(N)nc3N2)cc1 (stereo not drawn)	-1.0%	5.6%	i	-5.6%	-8.6%	-26.4%
CC(=O)Nc1ccc(S(=O)(=O)c2c(N)n(CCN3CCOCC3)c3nc4ccccc4nc23)cc1	2.8%	?	i	7.7%	-4.6%	8.7%
O=C(c1cc2n(n1)C(C(F)(F)F)CC(c1ccco1)N2)N1CCc2ccccc2C1 (stereo not drawn)	-9.8%	-21.3%	i	-2.4%	-13.0%	25.1µM*
